# Bioassay records deposited in PubChem BioAssay by National Center for Advancing Translational Sciences (NCATS).
# Hits are enriched below; roughly 19% of the tested compounds scored in any of these assays.
# DT40 TDP1 CPT: qHTS for Inhibitors of human tyrosyl-DNA phosphodiesterase 1 (TDP1): qHTS in cells in presence of CPT; chicken DT40 Tdp1-/-;hTDP1 cells + 20 nM CPT, ATP luminescence, 48 h; Potency, µM (top dose mostly 46.2 µM), inactives show at the highest dose activity change, negative = growth inhibition, most hits filed as inhibitors; actives 12% (n = 420,000); note: nearly all actives have a fitted effect of over 55% in size
#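 Chicken DT40 Tdp1-/- cells stably complemented with human TDP1 were seeded at 400 cells/well in medium containing 20 nM camptothecin, exposed to pin-transferred compounds, and grown at 37 °C for at least 48 hr. Viability was read as ATP luminescence.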
# HT1080 IDH1KD tx: qHTS for induction of synthetic lethality in tumor cells producing 2HG: qHTS for the HT-1080-IDH1KD cell line; AID 686971, 2013; HT-1080 IDH1 knockdown viability, ATP luminescence, 48 h; Potency, µM (series often up to 46.1 µM), for the others: top-dose activity, negative = toxicity, usual class: cytotoxic; actives 2% (n = 360,000);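 note: 0% = DMSO wells and -100% = cell-free medium wells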
#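 In this qHTS, HT-1080 cells depleted of IDH1 are exposed for 48 h at 37 °C to compound titrations. Toxicity is scored from CellTiter-Glo luminescence, with DMSO as full viability and medium alone as none.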
# HT1080NT lethal: qHTS for induction of synthetic lethality in tumor cells producing 2HG: qHTS for the HT-1080-NT fibrosarcoma cell line; actives 1.6% (n = 360,000); HT-1080-NT fibrosarcoma viability, CellTiter-Glo ATP luminescence, 48 h; Potency, µM (top dose mostly 46.1 µM), inactives show top-dose activity, negative = less viability, usual class: cytotoxic; AID 686970, 2013;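 note: NT is the 2HG producing partner of a matched IDH1 knockdown line; 0% = DMSO-treated cells and -100% = media-only wells without cells; nearly all actives have a fitted effect of over 55% in size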
#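 A 48-hour cytotoxicity screen used HT-1080-NT cells plated 2 hours before compound delivery. ATP-based CellTiter-Glo luminescence measured viability, normalized to DMSO and no-cell controls.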
# KB-V1 MDR tox: qHTS assay for MDR1-selective chemotherapeutics: Primary screen using the drug-selected MDR subline cells KB-V1; KB-V1 MDR cells viability, CellTiter-Glo, 72 h; Potency, µM (top dose mostly 46.1 µM), usual class: cytotoxic; actives 3.4% (n = 400,000); note: nearly all actives have a fitted effect of over 60% in size
#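 KB-V1 cells (P-gp-expressing MDR subline of KB-3-1) in phenol-red-free DMEM with 10% FBS were exposed to library compounds over a concentration series for 72 h at 37 degrees C. Viability read by CellTiter-Glo luminescence; concentration-effect curves fitted after normalization.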
# DT40 TDP1 no CPT: qHTS for Inhibitors of human tyrosyl-DNA phosphodiesterase 1 (TDP1): qHTS in cells in absence of CPT. DT40 Tdp1-/- hTDP1 cells, no CPT, ATP luminescence, 48 h. actives 15% (n = 420,000). Potency, µM (highest dose often 46.2 µM), inactives show at the highest dose activity change, negative = growth inhibition, most hits filed as inhibitors; note: nearly all actives have a fitted effect of over 55% in size
#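 Luminescent ATP content (CellTiter-Glo) served as the growth readout. Knockout chicken DT40 cells expressing human TDP1 were exposed to compounds without camptothecin for a minimum 48 hr at 37 °C.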
# KB-3-1 cytotox: qHTS assay for MDR1-selective chemotherapeutics: Primary screen using the parental adenocarcinoma cell KB-3-1; actives 1.4% (n = 400,000); Potency, µM (highest dose often 46.1 µM), actives largely listed as cytotoxic; KB-3-1 viability, CellTiter-Glo ATP luminescence, 72 h; note: nearly all actives have a fitted effect of over 60% in size
#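 Multi-concentration cytotoxicity screen in KB-3-1 cells grown in DMEM lacking phenol red with 10% FBS. After 72 h at 37 °C with compound, ATP-dependent luminescence was recorded.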
# Active calls of the source: *; i = inactive; u = inconclusive; x = no result given; [ ] = remark or other dose. Calls come from the whole dose curve; as a rule, active = well fitted curve in the direction sought with a large enough effect; inconclusive = small, poorly fitted or top-dose-only effect, or another doubt; inactive = no such curve, though single readings can be large; an effect the other way counts as inactive or inconclusive. Unless noted, % is set by controls: 0 for no effect and ±100 for the full control effect; potency is the fitted concentration of half-maximal effect.
SMILES,DT40 TDP1 CPT,HT1080 IDH1KD tx,HT1080NT lethal,KB-V1 MDR tox,DT40 TDP1 no CPT,KB-3-1 cytotox
CCOC(=O)Oc1ccc2oc(C)c(C(=O)OCCOC)c2c1,-9%,-1%,-5%,u,-7%,i
O=c1cc(-c2ccc(Cl)cc2)oc(=O)[nH]1,7%,3%,1%,i,-1%,i
Cn1nc([N+](=O)[O-])nc1N1CCN(c2ccc(F)cc2)CC1,-4%,-5%,17%,u,0%,i
Cc1cc(C(C)(C)C)cc(C)c1CCNC(=O)c1c(C)noc1C,29µM*,u,u,u,26µM*,u
CCN1CCc2nc3sc(C(=O)c4ccc(F)cc4)c(N)c3cc2C1,u,x,x,i,23µM*,i
O=C(Nc1cc(Cl)cc(Cl)c1)c1ccc(F)c(S(=O)(=O)NC2CCCC2)c1,16µM*,x,x,x,18µM*,x
Cc1cc(C(=O)CN2c3cccc4cccc(c34)S2(=O)=O)c(C)n1C,4.6µM*,15µM*,-30%[9.24 µM],i,3.3µM*,u
CCN(CC)c1ccc(C=C2SC(=S)NC2=O)cc1,13µM*,-1%,0%,i,u,i
CCC(=O)c1ccc(N2CCN(C(=O)c3ccccc3Br)CC2)c(F)c1,u,-3%,-5%,u,10µM*,u
CCc1ccc(NC(=O)Cn2cccc2)cc1,1%,21%,21%,i,15%,i
CCC(C)c1nc2c(c(N3CCC3=O)c1-c1ccccc1)CCCC2 (stereo not drawn),18µM*,4%,23%,i,u,i
O=C(c1ccsc1)N1CCCC(N2CCN(c3ccccc3F)CC2)C1 (stereo not drawn),-27%,-18%,-6%,i,u,i
CC/C(=N\NC(=O)c1cc(C)oc1C)c1ccc(OC(F)F)cc1,u,-14%,-5%,u,u,u
COc1cccc(Nc2ncc3nc(-c4cccs4)c(=O)n(-c4ccccc4)c3n2)c1,-12%,x,x,x,u,x
C[C@H](NC(c1ccc(F)cc1)c1ccc2cccnc2c1O)c1ccccc1 (stereo partly drawn),x,x,x,i,x,u
COc1ccccc1N1CCN(CC(O)COCc2cccs2)CC1 (stereo not drawn),-4%,-1%,-3%,i,9%,i
CC(C)CC(COCc1cccc(Cl)c1)N1CCN(C(=O)c2ccc(C(F)(F)F)cc2)CCC1=O (stereo not drawn),u,-25%,u,i,16µM*,i
COc1ccccc1C1CC(=O)NC(C)=C1C(=O)OC(C)C (stereo not drawn),u,1%,7%,u,13µM*,i
Cc1c(C(=O)N(Cc2ccc(Cl)cc2)CC2CCCO2)oc2ccc(F)cc12 (stereo not drawn),u,x,x,x,15µM*,x
Cc1c(C)c(C)c(S(=O)(=O)NCCC(=O)N2CCN(Cc3ccc(C#N)cc3)CC2)c(C)c1C,16µM*,-9%,-9%,u,8.2µM*,u
COC(=O)c1ccc(N2CCN(c3ccccc3)CC2)c(N)c1,u,7%,13%,i,u,i
Cc1ccccc1OCCCCCCN1CCNCC1,23µM*,u,u,i,16µM*,i
